Records with an inconclusive call do not appear. Activity calls are given as the source filed them. Unless noted, the call rests on the fitted dose curve; in most records, active means well fitted curve in the direction sought with a large enough effect; inconclusive means small, poorly fitted or top-dose-only effect, or another doubt; inactive means no such curve, though single readings can be large; an effect the other way counts as inactive or inconclusive.
What was measured:
[1] = AP1 Signaling Pathway (AID 357; active means well fitted curve in either direction with a large enough effect, not every such curve was filed as active;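 further: ME-180 reporter cells stimulated with EGF at its EC50 level; on the % scale 0 is the no-effect control and ±100 the full control effect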); details: ME-180 AP-1-bla reporter, EGF-induced, beta-lactamase ratio, 5 h; at 7.69 µM (top of the series) unless noted
Outline: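 Modulation of EGF-driven AP-1 transcription was assessed with a beta-lactamase reporter in ME-180 cells. Compound and EC50 EGF were co-incubated 5 hours at 37 °C before 2.5-hour CCF4 loading at room temperature and dual-emission reading.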

[2] = target: Cytochrome P450 1A2 (Homo sapiens) (UniProt P05177); assay: p450-cyp1a2 (AID 410; calls by dose curve; further: potency means the concentration at half of the fitted maximal effect)
Outline: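 Luminescent demethylation readout: Luciferin-ME (100uM, equal to Km) turned over by 20nM CYP1A2 for 60 min at room temperature after NADPH regeneration addition, following 10 min compound preincubation. Normalization used 57 uM furafylline as full inhibition.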

[3] = NFAT Signaling Pathway (AID 444; active means well fitted curve in either direction with a large enough effect, not every such curve was filed as active;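 further: carbachol stimulus at about its EC50 of 1 µM final; on the % scale 0 is the no-effect control and ±100 the full control effect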); details: Jurkat NFAT-bla M1, carbachol, beta-lactamase ratio, 5 h; at 7.69 µM (top of the series) unless noted
Outline: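 Jurkat cells carrying an NFAT-driven β-lactamase reporter and co-transfected muscarinic M1 receptor were treated with compound plus carbachol (1 uM final, an EC50 level) for 5 h at 37 °C. CCF4 loading followed for 1 h at RT; 460/530 nm ratio gave %activity.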

[4] = Stat Signaling Pathway (AID 446; active means well fitted curve in either direction with a large enough effect, not every such curve was filed as active;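 further: ME-180 cervical cancer cells given 40 pM IL-6 alongside compound; SIE-controlled beta-lactamase reporter measured as 460/530 nm FRET emission ratio; on the % scale 0 is the no-effect control and ±100 the full control effect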); details: ME-180 SIE beta-lactamase reporter, IL-6 stimulated, 5 h; at 7.69 µM (top of the series) unless noted
Outline: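 Overnight-plated ME-180 cells bearing a STAT Inducible Element beta-lactamase reporter; 5 h co-exposure to compound and 40 pM IL-6; values normalized to 300 pM IL-6 and 125 nM JAK inhibitor controls.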

[5] = target: Glucocorticoid receptor (Homo sapiens) (UniProt P04150); assay: GR-GFP Redistribution (AID 450;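 active means compounds whose dose series gives a full or clear partial fitted curve of increased nuclear translocation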; further: potency means the concentration at half of the fitted maximal effect); details: U2OS GR-GFP nuclear translocation, laser cytometry, 2 h
[6] = target: Glucocorticoid receptor (Homo sapiens) (UniProt P04150); assay: GR-EFC Redistribution (AID 451; calls by dose curve; further: potency means the concentration at half of the fitted maximal effect); details: CHO-K1 GR-EFC translocation, beta-gal luminescence, 2 h
Outline: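 CHO-K1 cells stably expressing nuclear-localized β-gal enzyme acceptor and GR fused C-terminally to the enzyme donor fragment; ligand-driven nuclear translocation restores β-gal by complementation. Compounds titrated up to 46 uM final, 2 h at 37 °C; luminescence read.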

[7] = target: Mitogen-activated protein kinase 10 (Mus musculus) (UniProt Q61831); assay: JNK3 AlphaScreen Assay (AID 530; active means well fitted curve in either direction with a large enough effect, not every such curve was filed as active;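 further: kinase came from lysate of stimulated human HepG2 cells; signal reports phosphorylation of biotinylated GST-cJun 1-79 at Ser73 with 10 µM ATP; on the % scale 0 is the no-effect control and ±100 the full control effect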)
Outline: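 Phosphorylation of biotinylated GST-cJun(1-79) at Ser73 is measured by AlphaScreen proximity luminescence. Enzyme is JNK3 in HepG2 lysates activated with interleukin-1beta and tumor necrosis factor alpha; ATP is 10 uM final.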

[8] = target: 3',5'-cyclic-AMP phosphodiesterase 4B (Homo sapiens) (UniProt Q07343); assay: qHTS Assay for Inhibitors of PDE-IV (AID 607; active means well fitted activation curve with a large enough effect in the main read-out, with a control signal flat, not every such curve was filed as active; further: % of control where 0% means no effect)
Outline: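 Live HEK293 cells with a modified cyclic nucleotide-gated (CNG) channel report intracellular cAMP via membrane-potential dye fluorescence (ex 535/em 590 nm). Endogenous PDE-IV was targeted. Compounds were tested at up to 22.9 uM final; RO 20-1724 100 uM served as control.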

[9] = qHTS Assay for Lipid Storage Modulators (AID 1519; calls by dose curve); details: Drosophila S3 cells, BODIPY lipid droplet/cell ratio, laser cytometry, cells loaded with oleic acid; for activity change, negative = inhibition: at 57.5 µM (top of the series)
Outline: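 Cells seeded at 5,000 per well were treated with compounds over a concentration series and loaded with oleic acid (400 uM, as added). Lipid droplet fluorescence (488 nm excitation, 500-530 nm channel) was read by laser-scanning cytometry and normalized to 20 uM Triacsin C.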

[10] = target: Dual specificity protein kinase CLK4 (Homo sapiens) (UniProt Q9HAZ1); assay: qHTS Assay for Inhibitors of CDC-like Kinase 4 (Kinase-Glo Assay) (AID 1770); further: nearly all actives have a fitted effect of over 65% in size; further: potency means the concentration at half of the fitted maximal effect
Outline: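 Recombinant human Clk4 (25 nM) phosphorylated RS repeat peptide (100 uM) with 1 uM ATP in Tris pH 7.5/MgCl2/EGTA/DTT/Triton buffer for 4.5 h at room temperature. Residual ATP was quantified by Kinase-Glo luciferase luminescence.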

[11] = target: Dual specificity protein kinase CLK4 (Homo sapiens) (UniProt Q9HAZ1); assay: qHTS Assay for Inhibitors of CDC-like Kinase 4 (ADP-Glo Assay) (AID 1771); further: nearly all actives have a fitted effect of over 70% in size; further: potency means the concentration at half of the fitted maximal effect
Outline: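 ADP production was read by ADP-Glo luminescence after residual ATP depletion, following 1 h room-temperature reaction of 25 nM Clk4, 1 uM ATP and 100 uM RS peptide with MgCl2, EGTA, DTT and Triton X-100.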

[12] = target: Dual specificity protein kinase CLK4 (Homo sapiens) (UniProt Q9HAZ1); assay: qHTS Assay for Inhibitors of CDC-like Kinase 4 (ADP-FP Assay) (AID 1795); further: nearly all actives have a fitted effect of over 60% in size; further: potency means the concentration at half of the fitted maximal effect
Outline: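 Recombinant human Clk4 (6.25 nM) phosphorylated RS repeat peptide (100 uM) with 1 uM ATP in Tris pH 7.5/MgCl2/EGTA/DTT/Triton buffer for one hour. ADP was quantified by Transcreener competitive fluorescence polarization against an ADP calibration curve.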

[13] = target: Ubiquitin carboxyl-terminal hydrolase 1 (Homo sapiens) (UniProt O94782); assay: Inhibitors of USP1/UAF1: Pilot qHTS (AID 504865);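 further: rhodamine fluorescence freed from ubiquitin-rhodamine substrate followed over time; top concentration of the series differs between compounds; on the % scale 0 is the no-effect control and ±100 the full control effect; nearly all actives have a fitted effect of over 35% in size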
Outline: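 USP1/UAF1 complex (1nM) preincubated with compound 15 min at room temperature, then Ub-Rho substrate (150nM final) added. Fluorescence read kinetically at 480/540 nm, 6 reads every 60 seconds. Buffer: 50mM HEPES pH 7.8, 0.5mM EDTA, 0.1 mg/ml BSA, 1mM TCEP, 0.01% Tween-20.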

[14] = Primary qHTS for small molecule stabilizers of the endoplasmic reticulum resident proteome: Secreted ER Calcium Modulated Protein (SERCaMP) assay (AID 1508630); further: on the % scale 0 is the no-effect control and ±100 the full control effect
Outline: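 The SH-SY5Y reporter protocol was run at 3 concentrations up to 38.3 uM (primary) or 11 concentrations (follow-up): 16 h compound, 100 nM thapsigargin for 4 h, then extracellular luciferase luminescence.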

[15] = target: Lysosomal acid glucosylceramidase (Homo sapiens) (UniProt P04062); assay: Glucocerebrosidase-p2 (AID 348; in the data active means potency below about 10 µM; further: potency means the concentration at half of the fitted maximal effect); details: purified GBA, blue fluorogenic substrate, 40 min
Outline: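 Normal human glucocerebrosidase (0.2 nM) with blue fluorogenic substrate (80 uM final) in citrate/phosphate pH 5.9 with 10mM sodium taurocholate, 0.01% tween-20; 40 min RT, NaOH/glycine stop; fluorescence Ex 365/Em 440; AC50 from a titration from 0.6 nM upwards.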

[16] = target: Cytochrome P450 3A4 (Homo sapiens) (UniProt P08684); assay: qHTS Assay for Activators of Cytochrome P450 3A4 (AID 885); further: nearly all actives have a fitted effect of over 65% in size
Outline: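 Using 20nM recombinant human CYP3A4 in potassium phosphate (200mM), substrate Luciferin-PPXE at 25uM, luminescent luciferin detection followed a 60-min RT NADPH reaction; data scaled to 57 uM ketoconazole.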

[17] = qHTS Assay for Identification of Small Molecule Agonists for Hypoxia Response Element Signaling Pathway (AID 914; active means well fitted activation curve with a large enough effect in the signal ratio, with a control signal flat, not every such curve was filed as active; the % refers to the signal ratio; further: potency means the concentration at half of the fitted maximal effect); details: ME-180 (cervical carcinoma) HRE-bla reporter, beta-lactamase ratio, CoCl2, 17 h; activation: stronger effect = higher value
Outline: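 Positive modulation of EC50 CoCl2-induced hypoxia response element signaling is measured in ME-180 cells with a beta-lactamase reporter. Compounds are titrated, incubation runs 17 hours, and %Activity derives from the blue/green ratio.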

[18] = measured here: cell count channel max response
[19] = measured here: lipid channel max response

Cytochrome P450 3A4 (Homo sapiens), sequence (P08684 whole entry, looked up): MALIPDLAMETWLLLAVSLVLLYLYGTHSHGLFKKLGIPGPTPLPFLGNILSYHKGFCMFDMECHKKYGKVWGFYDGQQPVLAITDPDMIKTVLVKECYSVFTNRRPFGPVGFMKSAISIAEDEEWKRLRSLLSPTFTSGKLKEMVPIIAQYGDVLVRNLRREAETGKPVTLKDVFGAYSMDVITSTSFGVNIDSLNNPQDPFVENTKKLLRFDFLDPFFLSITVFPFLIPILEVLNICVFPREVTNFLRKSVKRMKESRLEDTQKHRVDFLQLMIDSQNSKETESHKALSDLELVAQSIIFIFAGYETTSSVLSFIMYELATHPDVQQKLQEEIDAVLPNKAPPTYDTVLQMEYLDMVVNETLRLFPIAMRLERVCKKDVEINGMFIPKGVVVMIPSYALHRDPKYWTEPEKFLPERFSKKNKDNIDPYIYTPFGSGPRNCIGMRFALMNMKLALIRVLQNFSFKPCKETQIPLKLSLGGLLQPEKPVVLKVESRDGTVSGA
Dual specificity protein kinase CLK4 (Homo sapiens), sequence (Q9HAZ1 whole entry, looked up): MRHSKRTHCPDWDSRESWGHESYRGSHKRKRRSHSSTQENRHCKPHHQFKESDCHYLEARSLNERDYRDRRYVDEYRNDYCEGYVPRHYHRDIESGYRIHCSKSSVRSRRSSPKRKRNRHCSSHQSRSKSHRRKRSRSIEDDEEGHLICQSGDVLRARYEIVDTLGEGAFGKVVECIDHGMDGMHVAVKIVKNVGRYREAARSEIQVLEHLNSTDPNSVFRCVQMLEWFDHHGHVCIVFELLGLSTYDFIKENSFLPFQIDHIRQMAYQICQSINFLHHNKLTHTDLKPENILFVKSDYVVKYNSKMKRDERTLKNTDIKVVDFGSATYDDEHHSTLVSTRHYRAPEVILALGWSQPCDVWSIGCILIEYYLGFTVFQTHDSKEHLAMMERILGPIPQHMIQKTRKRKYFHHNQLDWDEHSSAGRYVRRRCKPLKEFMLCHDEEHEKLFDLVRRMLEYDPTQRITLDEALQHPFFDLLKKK
3',5'-cyclic-AMP phosphodiesterase 4B (Homo sapiens), sequence (Q07343 whole entry, looked up): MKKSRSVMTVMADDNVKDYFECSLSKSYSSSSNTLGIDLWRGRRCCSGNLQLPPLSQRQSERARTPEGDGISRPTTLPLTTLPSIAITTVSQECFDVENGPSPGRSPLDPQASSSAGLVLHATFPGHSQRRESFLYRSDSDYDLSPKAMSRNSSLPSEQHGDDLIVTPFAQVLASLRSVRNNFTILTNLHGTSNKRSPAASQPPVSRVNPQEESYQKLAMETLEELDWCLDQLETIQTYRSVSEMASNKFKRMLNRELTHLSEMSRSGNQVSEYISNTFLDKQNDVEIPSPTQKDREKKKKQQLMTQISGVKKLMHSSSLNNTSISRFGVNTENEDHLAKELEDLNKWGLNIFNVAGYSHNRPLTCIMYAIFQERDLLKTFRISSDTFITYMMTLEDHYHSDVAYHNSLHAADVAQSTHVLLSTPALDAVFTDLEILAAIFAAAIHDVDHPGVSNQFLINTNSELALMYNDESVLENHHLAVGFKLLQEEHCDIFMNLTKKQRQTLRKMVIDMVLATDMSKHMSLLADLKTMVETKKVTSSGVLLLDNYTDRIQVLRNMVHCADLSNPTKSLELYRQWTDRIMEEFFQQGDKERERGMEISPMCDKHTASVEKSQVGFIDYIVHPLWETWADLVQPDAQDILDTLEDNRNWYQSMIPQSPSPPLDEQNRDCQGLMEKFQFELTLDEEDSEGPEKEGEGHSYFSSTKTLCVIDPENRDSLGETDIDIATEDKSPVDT
Glucocorticoid receptor (Homo sapiens), sequence (P04150 whole entry, looked up, the tested form may be a part): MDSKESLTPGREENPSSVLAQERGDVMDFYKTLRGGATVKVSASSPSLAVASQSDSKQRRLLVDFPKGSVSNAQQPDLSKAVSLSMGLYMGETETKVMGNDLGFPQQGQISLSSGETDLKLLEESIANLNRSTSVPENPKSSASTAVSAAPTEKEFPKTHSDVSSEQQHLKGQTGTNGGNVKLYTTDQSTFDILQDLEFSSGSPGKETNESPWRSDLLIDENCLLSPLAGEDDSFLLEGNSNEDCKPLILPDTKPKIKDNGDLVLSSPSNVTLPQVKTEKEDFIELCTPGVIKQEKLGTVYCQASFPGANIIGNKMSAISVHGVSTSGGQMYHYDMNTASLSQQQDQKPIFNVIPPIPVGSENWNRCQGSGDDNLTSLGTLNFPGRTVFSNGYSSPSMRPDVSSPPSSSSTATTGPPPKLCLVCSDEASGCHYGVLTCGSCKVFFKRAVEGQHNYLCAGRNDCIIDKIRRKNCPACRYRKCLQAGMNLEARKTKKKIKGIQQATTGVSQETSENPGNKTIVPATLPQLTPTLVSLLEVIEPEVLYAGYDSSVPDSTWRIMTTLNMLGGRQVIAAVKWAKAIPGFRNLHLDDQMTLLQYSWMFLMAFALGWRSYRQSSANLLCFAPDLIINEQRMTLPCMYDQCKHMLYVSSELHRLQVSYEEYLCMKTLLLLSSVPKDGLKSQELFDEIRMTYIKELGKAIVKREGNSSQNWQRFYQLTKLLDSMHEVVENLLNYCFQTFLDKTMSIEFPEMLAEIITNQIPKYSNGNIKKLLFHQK
Cytochrome P450 1A2 (Homo sapiens), sequence (P05177 whole entry, looked up): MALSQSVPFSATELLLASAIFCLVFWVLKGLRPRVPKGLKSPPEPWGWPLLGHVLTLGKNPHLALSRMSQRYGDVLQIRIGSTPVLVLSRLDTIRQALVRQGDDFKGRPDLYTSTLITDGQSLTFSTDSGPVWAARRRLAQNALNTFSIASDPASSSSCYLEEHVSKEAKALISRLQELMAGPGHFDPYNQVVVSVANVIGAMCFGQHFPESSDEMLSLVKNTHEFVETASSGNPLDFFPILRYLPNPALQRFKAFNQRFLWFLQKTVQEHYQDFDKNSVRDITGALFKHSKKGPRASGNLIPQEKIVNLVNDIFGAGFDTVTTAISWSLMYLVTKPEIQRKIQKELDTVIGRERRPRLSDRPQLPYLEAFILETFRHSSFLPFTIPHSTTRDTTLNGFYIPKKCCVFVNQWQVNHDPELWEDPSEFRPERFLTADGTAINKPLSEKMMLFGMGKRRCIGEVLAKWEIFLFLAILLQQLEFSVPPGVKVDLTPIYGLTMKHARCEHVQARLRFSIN
Ubiquitin carboxyl-terminal hydrolase 1 (Homo sapiens), sequence (O94782 whole entry, looked up): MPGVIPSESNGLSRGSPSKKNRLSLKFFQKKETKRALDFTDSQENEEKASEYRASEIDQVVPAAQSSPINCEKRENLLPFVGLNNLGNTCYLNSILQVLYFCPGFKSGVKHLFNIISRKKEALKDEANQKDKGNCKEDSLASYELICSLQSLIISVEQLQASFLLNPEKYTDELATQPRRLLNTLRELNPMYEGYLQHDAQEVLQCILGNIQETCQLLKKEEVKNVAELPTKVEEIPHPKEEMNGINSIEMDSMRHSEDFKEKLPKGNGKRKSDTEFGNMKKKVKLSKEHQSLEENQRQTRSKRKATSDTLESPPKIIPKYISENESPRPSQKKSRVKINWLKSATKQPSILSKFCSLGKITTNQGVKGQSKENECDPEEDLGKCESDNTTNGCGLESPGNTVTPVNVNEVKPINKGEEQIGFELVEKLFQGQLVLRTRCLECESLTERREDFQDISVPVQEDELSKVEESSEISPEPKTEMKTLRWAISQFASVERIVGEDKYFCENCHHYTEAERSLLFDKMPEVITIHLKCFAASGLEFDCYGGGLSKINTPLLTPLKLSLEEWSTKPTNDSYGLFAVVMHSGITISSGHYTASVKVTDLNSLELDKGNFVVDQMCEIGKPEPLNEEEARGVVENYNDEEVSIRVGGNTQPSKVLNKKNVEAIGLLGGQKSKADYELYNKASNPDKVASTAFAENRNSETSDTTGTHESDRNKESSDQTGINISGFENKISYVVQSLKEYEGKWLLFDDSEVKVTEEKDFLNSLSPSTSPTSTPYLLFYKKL
Lysosomal acid glucosylceramidase (Homo sapiens), sequence (P04062 whole entry, looked up): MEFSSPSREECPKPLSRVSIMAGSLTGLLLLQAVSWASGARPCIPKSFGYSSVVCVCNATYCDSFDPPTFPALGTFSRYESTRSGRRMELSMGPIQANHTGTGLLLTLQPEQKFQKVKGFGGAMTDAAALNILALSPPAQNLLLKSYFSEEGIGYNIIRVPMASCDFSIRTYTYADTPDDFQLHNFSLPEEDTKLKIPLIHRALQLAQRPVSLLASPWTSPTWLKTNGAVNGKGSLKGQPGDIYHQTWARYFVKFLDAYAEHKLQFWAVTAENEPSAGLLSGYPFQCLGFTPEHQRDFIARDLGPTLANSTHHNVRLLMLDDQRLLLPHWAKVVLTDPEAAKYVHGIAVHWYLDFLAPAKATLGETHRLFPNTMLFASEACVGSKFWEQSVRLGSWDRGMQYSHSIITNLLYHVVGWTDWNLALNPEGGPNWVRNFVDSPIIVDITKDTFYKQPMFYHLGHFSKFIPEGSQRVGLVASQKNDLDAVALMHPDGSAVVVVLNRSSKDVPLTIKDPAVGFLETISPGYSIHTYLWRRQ

c1nc(NC2CCNCC2)c2cc(-c3ccoc3)ccc2n1
11.3%: max response [9, 19]
13.4%: max response [9, 18]
inactive: activity change, negative = inhibition [1] -0.789% | activity change, negative = inhibition [3] 12.3% | activity, negative = inhibition [4] -3% | Potency [5] > 46 µM | Potency [6] > 46 µM | outcome [7] | Potency [8] | activity change, negative = inhibition [9] 0.0897% | Potency [13] | Potency [14]
active: Potency [2] 25.1 µM | Potency [10] 0.891 µM | Potency [11] 1 µM | Potency [12] 0.631 µM

CS(=O)(=O)Nc1cccc(-c2ccc3ncnc(Nc4ccccc4)c3c2)c1
active: Potency [2] 1 µM | Potency [10] 15.8 µM | Potency [11] 14.1 µM | Potency [12] 14.1 µM
inactive: Potency [15] > 11.4 µM | activity, negative = inhibition [4] -2.27% | Potency [5] > 46 µM | Potency [6] > 46 µM | outcome [7] | Potency [8] | Potency [16] | activity change, negative = inhibition [9] 5.6% | Potency [13] | Potency [14]
11.8%: max response [9, 19]
6.09%: max response [9, 18]

Cn1c(=O)c(-c2cccs2)nc2cnc(N3CCNCC3)nc21
active: Potency [2] 10 µM | Potency [17] 3.16 µM
inactive: Potency [15] > 11.4 µM | Potency [5] > 9.22 µM | Potency [6] > 46 µM | outcome [7] | Potency [8] | Potency [16] | activity change, negative = inhibition [9] 4.59% | Potency [10] | Potency [11] | Potency [12] | Potency [13] | Potency [14]
18.9%: max response [9, 19]
15.4%: max response [9, 18]

COc1ccc(-n2c(=O)c(-c3ccc(F)cc3)nc3cnc(N4CCOCC4)nc32)cc1
active: Potency [17] 3.16 µM
inactive: Potency [15] > 11.4 µM | activity change, negative = inhibition [3] 12.6% | Potency [5] > 9.22 µM | Potency [6] > 46 µM | outcome [7] | Potency [8] | activity change, negative = inhibition [9] 4.12% | Potency [10] | Potency [11] | Potency [12] | Potency [13] | Potency [14]
4.35%: max response [9, 19]
3.3%: max response [9, 18]

CN1CCN(c2ncc3nc(-c4cc(F)cc(F)c4)c(=O)n(Cc4cccs4)c3n2)CC1
3.46%: max response [9, 19]
17.2%: max response [9, 18]
active: Potency [2] 6.31 µM | activity change, negative = inhibition [3] 168% [activator] | Potency [17] 3.16 µM
inactive: Potency [15] > 11.4 µM | Potency [5] > 9.22 µM | Potency [6] > 46 µM | outcome [7] | Potency [8] | Potency [16] | activity change, negative = inhibition [9] -9.14% | Potency [10] | Potency [11] | Potency [12] | Potency [13] | Potency [14]

O=c1c(-c2ccc(F)cc2)nc2cnc(N3CCNCC3)nc2n1C1CC1
inactive: Potency [15] > 11.4 µM | Potency [5] > 9.22 µM | Potency [6] > 46 µM | outcome [7] | Potency [8] | Potency [16] | activity change, negative = inhibition [9] 2.85% | Potency [10] | Potency [11] | Potency [12] | Potency [13] | Potency [14]
26.5%: max response [9, 18]
28.4%: max response [9, 19]
active: Potency [2] 2.51 µM | Potency [17] 2.51 µM

Reference: PubChem BioAssay (NCATS)
